In the library only some 12% were active in any assay of this set; here they are far more common.
Sfp inh: blocks B. subtilis Sfp PPTase activity | Q9F4F7 | Biochemical Sfp PPTase activity, qHTS | Potency, µM, most hits filed as inhibitors | actives 3.5% (n = 310,000);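 also: the enzyme is Sfp with the accession as filed and its product quenches rhodamine fluorescence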
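With Hepes-Na pH 7.6 buffer containing 10 mM MgCl2, Sfp (15 nM) modified BHQ-2-YbbR (12.5 uM) using rhodamine-CoA (5 uM). Two reads 30 minutes apart at 525/598 nm yielded each well's rate.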
BAZ2B inh: inhibitors of human BAZ2B bromodomain. Q9UIF8. AlphaScreen BAZ2B-H3K14Ac peptide displacement. Potency, µM (doses to about 114 µM), hits mostly inhibitors. actives 4.4% (n = 360,000). AID 504333; also: nearly all actives have a fitted effect of over 60% in size
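Multi-concentration screen (max 110 uM) measuring displacement of acetylated histone H3 peptide from BAZ2B by AlphaScreen, using 50 nM protein, 50 nM peptide and 10 ug/mL streptavidin donor plus Ni-chelate acceptor beads.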
HP1b binding inh: inhibitors of HP1-beta chromodomain binding to methylated histone tails. P83916. AlphaScreen HP1-beta / biotin-H3K9me3 peptide binding. AID 540317. Potency, µM (series often up to 114 µM), hits mostly inhibitors. actives 0.56% (n = 390,000); also: nearly all actives have a fitted effect of over 70% in size
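AlphaScreen: HP1-beta (50 nM) preformed 30 min with biotin-H3(1-18)K9me3 peptide (50 nM) in PBS pH 7.4, 0.01% Tween-20. Compound added for 30 min at RT, then streptavidin donor/nickel chelate acceptor beads (10 ug/mL) for 30 min.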
G9a block: G9a (human) methyltransferase inhibition | G9a H3K9 monomethylation, AlphaScreen, 2 h | actives 8.8% (n = 350,000) | AID 504332 | Potency, µM (titrated, usually from 102 µM), actives largely listed as inhibitors | Q96KQ7; also: nearly all actives have a fitted effect of over 75% in size
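AlphaScreen read-out: biotin-H3K9 peptide (500 nM) methylation by 20 nM enzyme with 20 uM SAM, 2 h at room temperature after 15 min compound preincubation; anti-monomethyl H3K9 antibody plus donor/acceptor beads, 10 min dark.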
L3MBTL1 block: blocks human L3MBTL1 | Q9Y468 | AlphaScreen L3MBTL1–H3K9me1 peptide binding | Potency, µM (titrated, usually from 57.1 µM), actives largely listed as inhibitors | actives 0.66% (n = 230,000) | AID 485360; also: nearly all actives have a fitted effect of over 60% in size
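L3MBTL1 (50 nM) pre-complexed 30 min with biotinylated H3(1-15)K9me1 peptide (75 nM), then compounds added for 30 min at room temperature; AlphaScreen streptavidin donor/nickel chelate acceptor beads (10 ug/mL final) read after 30 min dark incubation.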
JMJD2A Tudor inh: blocks the human JMJD2A Tudor domain; actives 4.4% (n = 390,000); O75164; AID 504339; AlphaScreen JMJD2A-Tudor / H3K4me3 peptide binding; Potency, µM (top dose mostly 114 µM), usual class: inhibitors; also: nearly all actives have a fitted effect of over 50% in size
Target sequence (O75164 whole entry, looked up, the tested form may be a part): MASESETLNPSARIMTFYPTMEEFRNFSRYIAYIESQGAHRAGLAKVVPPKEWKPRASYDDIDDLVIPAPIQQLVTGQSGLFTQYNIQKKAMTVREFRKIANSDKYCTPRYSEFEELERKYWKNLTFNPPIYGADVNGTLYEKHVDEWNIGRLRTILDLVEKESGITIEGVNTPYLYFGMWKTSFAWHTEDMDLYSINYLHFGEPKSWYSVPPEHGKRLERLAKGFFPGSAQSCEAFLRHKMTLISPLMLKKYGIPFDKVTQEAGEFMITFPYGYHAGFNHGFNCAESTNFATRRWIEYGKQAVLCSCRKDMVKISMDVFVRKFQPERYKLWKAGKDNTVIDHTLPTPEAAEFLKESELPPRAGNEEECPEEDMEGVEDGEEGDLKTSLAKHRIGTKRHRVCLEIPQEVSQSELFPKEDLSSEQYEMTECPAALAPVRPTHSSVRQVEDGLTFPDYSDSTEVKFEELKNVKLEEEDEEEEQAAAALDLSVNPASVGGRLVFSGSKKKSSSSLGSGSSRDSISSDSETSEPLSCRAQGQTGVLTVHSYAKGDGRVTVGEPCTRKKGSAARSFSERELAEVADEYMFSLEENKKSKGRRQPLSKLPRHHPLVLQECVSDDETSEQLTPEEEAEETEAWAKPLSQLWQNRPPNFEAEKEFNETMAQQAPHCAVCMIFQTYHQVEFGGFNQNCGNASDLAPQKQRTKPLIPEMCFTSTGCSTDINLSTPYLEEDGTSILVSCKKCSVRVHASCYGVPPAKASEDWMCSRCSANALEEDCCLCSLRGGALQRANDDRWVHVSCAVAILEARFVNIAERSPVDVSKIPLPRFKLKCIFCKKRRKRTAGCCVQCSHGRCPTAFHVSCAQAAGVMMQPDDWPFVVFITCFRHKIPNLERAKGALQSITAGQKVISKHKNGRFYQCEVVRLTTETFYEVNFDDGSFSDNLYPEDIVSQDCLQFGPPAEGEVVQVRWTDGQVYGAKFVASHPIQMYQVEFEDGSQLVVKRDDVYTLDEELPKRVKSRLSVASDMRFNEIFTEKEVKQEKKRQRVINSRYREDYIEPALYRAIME
Each line names hits and unclear results; the compound was inactive in the other large screens. Calls follow the shape of the dose curve; as a rule, active = well fitted curve in the direction sought with a large enough effect; inconclusive = small, poorly fitted or top-dose-only effect, or another doubt; inactive = no such curve, though single readings can be large; an effect the other way counts as inactive or inconclusive.

COc1ncc2nc(-c3cc(F)cc(F)c3)c(=O)n(CCC#N)c2n1	none (no result: BAZ2B inh, HP1b binding inh, L3MBTL1 block, JMJD2A Tudor inh)
CC/C(=N\Nc1ccnc2cc(Cl)ccc12)c1ccc(O)cc1	BAZ2B inh inconclusive, G9a block 28µM, JMJD2A Tudor inh inconclusive (no result: L3MBTL1 block)
CCc1ccc2nc(N(CCN(CC)CC)C(=O)c3ccco3)sc2c1	none (no result: Sfp inh, L3MBTL1 block)
CN1/C(=C\C=[N+](C)c2ccccc2)C(C)(C)c2ccccc21	Sfp inh inconclusive, G9a block inconclusive, JMJD2A Tudor inh 35µM
CCC[n+]1c(C)sc2c(OC)ccc(OC)c21	Sfp inh 4µM, G9a block 25µM, JMJD2A Tudor inh 16µM (no result: L3MBTL1 block)
CCNC(=S)/N=C(\N)Nc1nc(C)c2cc(C)ccc2n1	BAZ2B inh 11.2µM, G9a block inconclusive, JMJD2A Tudor inh inconclusive
CCn1cc(C(=O)NCC(=O)OC)c2cc(OC)c(OC)cc2c1=O	none
COC(=O)c1ccc(-c2ccc(/C=N/NC(=O)CC3(C)OCCCO3)o2)cc1	Sfp inh 50.1µM
COc1cccc(C(=O)C[n+]2cccc3cc(OC)ccc32)c1	G9a block inconclusive (no result: Sfp inh)
O=C1C(=O)N(Cc2cccnc2)C(c2cccc(F)c2)/C1=C(/O)c1ccc2c(c1)OCO2 (stereo not given)	G9a block inconclusive (no result: L3MBTL1 block)
CCOC(=O)C1=C(C)N=c2s/c(=C\c3ccc(O)c([N+](=O)[O-])c3)c(=O)n2C1c1ccccc1OC (stereo not given)	BAZ2B inh 8.9µM, HP1b binding inh inconclusive, G9a block 14µM, JMJD2A Tudor inh 10µM
COC(=O)C1=C(C)N(Cc2ccccc2)C(=NCCc2c[nH]c3ccccc23)N[C@H]1c1cccc(C(F)(F)F)c1	BAZ2B inh inconclusive, JMJD2A Tudor inh 56µM
COc1cccc(-c2cc(C(=O)NCCCn3ccnc3)c3ccccc3n2)c1	BAZ2B inh inconclusive, G9a block 3.16µM
O=C(COC(=O)CCc1ccc(S(=O)(=O)N2CCOCC2)cc1)Nc1ccccc1OC(F)F	none (no result: Sfp inh, BAZ2B inh, G9a block)
Clc1ccc(OCCCN2CCCCC2)c(Br)c1	BAZ2B inh 79.4µM, HP1b binding inh inconclusive, G9a block 3.55µM, JMJD2A Tudor inh 3.98µM
COc1ccc(CN(C)c2ccc(-c3nc(-c4ccccc4)no3)cc2[N+](=O)[O-])cc1	none (no result: Sfp inh, L3MBTL1 block)
CCn1c(O)c(C=NCc2ccccc2)sc1=S	BAZ2B inh inconclusive, JMJD2A Tudor inh inconclusive (no result: G9a block)
O=S(=O)(Cc1ccccc1)Nc1ccc(Br)cn1	G9a block 71µM
Clc1ccc(-c2nnc3sc(-c4ccc(Br)o4)nn23)c(Cl)c1	none
COc1cc(C(=O)O)ccc1O	none
COc1ccccc1CNC(=O)N1CCN(S(=O)(=O)c2ccccc2)CC1	none (no result: L3MBTL1 block)
CSc1ccc(CN2CCCCCC2)cc1	HP1b binding inh inconclusive, G9a block 11µM, JMJD2A Tudor inh 5µM
Brc1ccc2nc(-c3cccs3)c(NCC3CCCO3)n2c1 (stereo not given)	BAZ2B inh 50.1µM (no result: G9a block)
COc1ccc(Nc2cc(C(=O)NCCCN3CCOCC3)c3ccccc3n2)c(OC)c1	JMJD2A Tudor inh inconclusive (no result: L3MBTL1 block)
Cc1c(CBr)[n+](=O)c2c(n1[O-])C(Br)CCC2Br (stereo not given)	Sfp inh 11µM, BAZ2B inh 28µM, G9a block 7.9µM, JMJD2A Tudor inh 20µM
Cc1ccc(OCc2nnc(SCC(=O)c3ccccc3)n2Cc2ccco2)cc1	G9a block inconclusive, JMJD2A Tudor inh inconclusive
Clc1cccc(CNCCCSc2ncccn2)c1	G9a block inconclusive
Cc1cccc(C(=O)Nc2cccc(C(=O)N/N=C/c3cccc(C)n3)c2)c1	none (no result: L3MBTL1 block)
COCCNc1ncnc2c1cnn2-c1cc(Cl)ccc1C	none (no result: Sfp inh, L3MBTL1 block)
COc1ccc(CCNCC(=O)Nc2c(C)cc(C)cc2C)cc1OC	none (no result: G9a block)
